# Source: PubChem BioAssay (National Center for Advancing Translational Sciences (NCATS))
# An excerpt weighted towards active compounds, which were near 7.6% of everything screened.
# hERG WT inh = blocks the wildtype human KCNH2 potassium channel; actives 0.37% (n = 340,000); U2OS, BacMam KCNH2, thallium flux FluxOr; active compounds read low; Q12809; activity change, % at 1.84 µM;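 active = maximum activity change below -70%; inconclusive = maximum activity change between -70% and -50%; inactive = maximum activity change above -50%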; also: % is scaled to controls: 0 for no effect and ±100 for the full control effect
#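 U2OS cells were transduced with wild-type KCNH2 virus (2.03 x 10^8 / mL) for 4 h at room temperature, then cultured overnight at 37 C. Thallium flux was read with FluxOr dye. Rate constants were normalized to DMSO controls.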
# KB-V1 cytotox = kills drug-selected multidrug resistant KB-V1 cells | Potency, µM (series often up to 46.1 µM), actives largely listed as cytotoxic | AID 1347076 | actives 3.4% (n = 400,000) | KB-V1 MDR cells viability, CellTiter-Glo, 72 h; also: potency is read from the fitted curve at half-maximal effect; % is scaled to controls: 0 for no effect and ±100 for the full control effect; nearly all actives have a fitted effect of over 60% in size
#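 Cytotoxicity toward P-gp-expressing KB-V1 cells was determined as loss of CellTiter-Glo luminescence after 72 h at 37 degrees C. Compounds were tested in quantitative HTS format across a concentration range, with curves fitted to normalized data.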
# KB-3-1 tox = KB-3-1 parental cell cytotoxicity. KB-3-1 viability, CellTiter-Glo ATP luminescence, 72 h. Potency, µM (highest dose often 46.1 µM), usual class: cytotoxic. actives 1.4% (n = 400,000). AID 1347075; also: potency is read from the fitted curve at half-maximal effect; % is scaled to controls: 0 for no effect and ±100 for the full control effect; nearly all actives have a fitted effect of over 60% in size
#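 Parental KB-3-1 viability, qHTS format: 72 h compound exposure, 37 °C; CellTiter-Glo; media-only wells and DMSO plates as controls; concentration-effect fits on corrected data.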
# MCF10A rereplic = inducers of DNA re-replication in MCF 10A breast cells | MCF 10A DNA re-replication, Hoechst nuclear intensity, 48 h | Potency, µM (titrated, usually from 46.1 µM), for the others: at the highest dose activity, positive = re-replication, most hits filed as activators | AID 624296 | actives 2.9% (n = 350,000); also: potency is read from the fitted curve at half-maximal effect; % of control where 0% means no effect; nearly all actives have a fitted effect of over 50% in size
# SW480 rereplic = inducers of DNA re-replication in SW480 colon cancer cells; SW480 DNA re-replication, Hoechst DNA content imaging, 48 h; Potency, µM (series often up to 46.1 µM), for inactives: top-dose re-replication activation, most hits filed as activators; actives 1.8% (n = 340,000); AID 624297; also: potency is read from the fitted curve at half-maximal effect; % of control where 0% means no effect; nearly all actives have a fitted effect of over 55% in size
#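 Cells (250 per well) received 23 nL compound or DMSO by pin tool and were kept 48 hr at 37 C, 5% CO2. Nuclei were then stained with Hoechst for 40 min and scanned for DNA content.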
# KCNH2 3.1 inh = inhibitors of human KCNH2 3.1 potassium channel isoform; U2OS KCNH2 3.1, thallium flux FluxOr; active compounds read low; activity change, % (tested at about 1.8 µM); actives 0.95% (n = 340,000); AID 720553;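 active = maximum activity change below -70%; inconclusive = maximum activity change from -70% to -50%; inactive = maximum activity change above -50%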;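 also: thallium influx rate constant from kinetic fluorescence after stimulation buffer; % is scaled to controls: 0 for no effect and ±100 for the full control effect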
#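 FluxOr-based Tl+ influx in U2OS cells transduced with KCNH2 3.1 virus; rate constants normalized to DMSO controls.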
# * = called active by the depositor; i = inactive; ? = inconclusive; / = no result given; ! = repeats disagree. Unless noted, calls follow the shape of the dose curve; as a rule, active = well fitted curve in the direction sought with a large enough effect; inconclusive = small, poorly fitted or top-dose-only effect, or another doubt; inactive = no such curve, though single readings can be large; an effect the other way counts as inactive or inconclusive.
SMILES,hERG WT inh,KB-V1 cytotox,KB-3-1 tox,MCF10A rereplic,SW480 rereplic,KCNH2 3.1 inh
O=C(Nc1ccc(C(=O)N2CCCC2)cc1)c1ccc(F)cc1Cl,-5,i,i,2%,-2%,-10
Cc1cccc(NC(=S)N/N=C/c2c[nH]c3ccccc23)c1,7,?,12µM*,1.8µM*,12µM*,5
Cc1ccc(CN(C)C(=O)c2ccc(S(=O)(=O)N(C)c3ccccc3)cc2)o1,-6,i,i,?,8.2µM*,-5
CCN(CC)S(=O)(=O)c1ccc(C(=O)NCCc2cc3c(OC)ccc(OC)c3[nH]c2=O)cc1,0,7.3µM*,i,?,0%,1
C[N+](C)(CCCCCI)c1ccc(/C=C/c2nc3ccccc3s2)cc1,/,i,?,/,/,/
Cc1ccc(OCC(=O)NCCCNC(=O)c2ccco2)cc1,0,i,?,4%,-3%,-5
COc1ccc(-c2cccc3c2C2CC3CCN2C(=O)OCc2ccccc2)cc1 (stereo not given),-3,i,i,?,-1%,-24
CCCC(=O)OCC(=O)Nc1cc([N+](=O)[O-])ccc1OC,i,i,i,-3%,0%,8
CCN(CC)CCOc1ccc(-c2nc3cc(Cl)ccc3s2)cc1,/,/,/,24µM*,19µM*,/
Cc1ccc(SCCCCN2CCNCC2)cc1,0,i,i,?,8%,13
CCC1Oc2ccc(C)cc2N(CC(=O)N2CCCC2)C1=O (stereo not given),3,i,i,11%,?,31
O=C(NCc1ccco1)/C(=C/c1ccc(Cl)cc1)NC(=O)c1ccco1,19,?,i,0%,-6%,-3
CSc1cccc(NC(=O)C2CC(=O)N(c3ccc4c(c3)OCCO4)C2)c1 (stereo not given),-7,?,i,/,/,9
COc1nc(Oc2ccc(=O)n(-c3ccccc3)n2)nc(N(C)C)n1,/,i,i,/,/,/
COC(=O)[C@H](C)NC(=O)NCc1ccccc1,-6,i,i,0%,-41%,-2
CC1=C(n2nnc3ccccc32)C(c2ccccc2)C(C#N)=C(N)O1 (stereo not given),-2,i,i,5%,1%,-6
O=C(CCNC(=O)c1ccc(Br)cc1)NNC(=O)C1COc2ccccc2O1 (stereo not given),-9,i,i,2%,-1%,7
Cc1ccc(Nc2c([N+](=O)[O-])c(=O)oc3ccccc23)cc1C,20,i,i,?,?,-75*
C=CCNc1ncnc2c1ncn2C1OC(CO)C(O)C1O (stereo not given),5,i,i,?,?,0
NNC(=O)c1oc2nc(-c3ccccc3)cc(-c3ccccc3)c2c1N,15,i,i,18µM*,?,-5
CCC(=O)NCCC1CCc2ccc3c(c21)CCO3 (stereo not given),/,/,/,11%,3%,/
CCOc1cc(/C=C2\CN(C)C/C(=C\c3ccc(O)c(OCC)c3)C2=O)ccc1O,13,21µM*,7.3µM*,0.73µM*,1.6µM*,-21
O=C(Nc1ccc([N+](=O)[O-])cc1Cl)c1cc(Br)ccc1O,/,1.8µM*,2.3µM*,/,/,/
CCOC(=O)/C=c1\s/c(=C\c2c(OCC)ccc3ccccc23)c(=O)n1CC(=O)NCC1CCCO1 (stereo not given),-26,?,?,?,23%,-16
COc1ccc(OCC(=O)NNC(=O)C(=O)Nc2ccccc2)cc1,-34,i,i,22%,-25%,17
SMILES,hERG WT inh,KB-V1 cytotox,KB-3-1 tox,MCF10A rereplic,SW480 rereplic,KCNH2 3.1 inh
CC(=O)N(O)c1ccc(/C=C2\C=Cc3ccccc32)cc1,/,?,i,/,/,/
Cc1c(NC(=O)/C=C/c2cn(-c3ccccc3)nc2-c2ccc(F)cc2)c(=O)n(-c2ccccc2)n1C,9,i,?,18µM*,18%,7
CN1/C(=C/C=C(/C#N)C(N)=O)C(C)(C)c2ccccc21,-5,?,2.6µM*,5µM*,6.3µM*,-13
Cn1cc(/C=N\NC(=O)C2COc3ccccc3O2)c2ccccc21 (stereo not given),/,/,/,5.8µM*,17%,/
COc1cccc(NC(=O)CN(C)C(=O)/C=C/c2cn(Cc3ccccc3)nc2-c2cccnc2)c1,0,i,i,?,15µM*,-2
CCOc1cccc2cc(C(=O)NCc3ccc(F)cc3)c(=N)oc12,2,i,i,4%,1%,0
Cc1ccc(CNC(=O)Cn2cnc3c(OCc4ccccc4)ncnc32)o1,-2,i,i,?,?,8
CC(=O)N1CCN(c2ccc(NCc3ccc(-c4cccc(Cl)c4)o3)cc2)CC1,/,i,i,21µM*,?,/
O=C(CN1CCN(S(=O)(=O)N2CCCCC2)CC1)Nc1ccc(Cl)c(Cl)c1,-17,13µM*,?,?,-6%,-3
COc1cc(Br)c(CN2C(=O)NC3(CCCCCC3)C2=O)cc1OC,-1,6.5µM*,i,0%,12%,-11
Cc1ccc2[nH]c(CN3CCN(C)C(CCO)C3)c(C)c2c1 (stereo not given),-2,i,i,?,-33%,24
Cc1cc(NC(=O)CN2CCN(S(=O)(=O)c3ccc(Cl)cc3)CC2)no1,-26,16µM*,i,-4%,2%,7
CCCCOCCCNC(=O)C[C@@H]1C[C@@]2(C(=O)OCC)CCCC=C2N(Cc2cccc3ccccc23)C1=O,/,18µM*,?,/,/,/
Cc1ccccc1OCC(O)Cn1c(=N)n(Cc2ccccc2)c2ccccc21 (stereo not given),-2,?,?,0%,5%,?
Cc1ccc2c(CNC3CCC(C)CC3)c(C(=O)O)n(Cc3cccc(F)c3)c2c1 (stereo not given),/,i,?,/,/,/
COc1ccccc1OCC(O)Cn1c(=N)n(Cc2ccccc2)c2ccccc21 (stereo not given),10,?,16µM*,?,?,-89*
O=[N+]([O-])c1cc(/C=N\O)ccc1Oc1ccc(F)cc1,0,i,i,-8%,2%,15
Cc1ccc(S(=O)(=O)N(C)c2ccc3c(c2)C(=O)c2ccccc2-3)cc1,/,21µM*,?,/,/,/
O=C(CSc1nnc2scc(-c3ccc(Cl)cc3)n12)NCc1ccco1,-2,23µM*,i,?,0%,14
CCCCCCc1cc2cc(C(=O)Nc3ccccc3OC)c(=O)oc2cc1O,-21,?,?,0.65µM*,?,11
CCOC(=O)/C=C1\CN(Cc2cc(OC)c(OC)c(OC)c2)S(=O)(=O)c2ccccc21,-9,10µM*!,?,?,1%,-1
CSc1ccc(CCNC(=O)CCCn2nc(C)c3sc4ccccc4c3c2=O)cc1,/,i,i,/,/,/
